Only some compounds are listed: those with a hit (about 2.3% of all), similar ones and a draw of the others.
ADAM17 inh = ADAM17 inhibitors, primary screen, biochemical, QFRET | inhibition, % at 6.95 µM | actives 0.83% (n = 370,000) | recombinant ADAM17, EDANS/DABCYL FRET peptide cleavage;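 active means inhibition above the mean of compounds lying between control limits plus 3 SD, set per campaign, cut at about 8.5% in these data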;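 further: 0% = DMSO-only wells as the low control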
Target sequence (P78536 215-824 limits assumed): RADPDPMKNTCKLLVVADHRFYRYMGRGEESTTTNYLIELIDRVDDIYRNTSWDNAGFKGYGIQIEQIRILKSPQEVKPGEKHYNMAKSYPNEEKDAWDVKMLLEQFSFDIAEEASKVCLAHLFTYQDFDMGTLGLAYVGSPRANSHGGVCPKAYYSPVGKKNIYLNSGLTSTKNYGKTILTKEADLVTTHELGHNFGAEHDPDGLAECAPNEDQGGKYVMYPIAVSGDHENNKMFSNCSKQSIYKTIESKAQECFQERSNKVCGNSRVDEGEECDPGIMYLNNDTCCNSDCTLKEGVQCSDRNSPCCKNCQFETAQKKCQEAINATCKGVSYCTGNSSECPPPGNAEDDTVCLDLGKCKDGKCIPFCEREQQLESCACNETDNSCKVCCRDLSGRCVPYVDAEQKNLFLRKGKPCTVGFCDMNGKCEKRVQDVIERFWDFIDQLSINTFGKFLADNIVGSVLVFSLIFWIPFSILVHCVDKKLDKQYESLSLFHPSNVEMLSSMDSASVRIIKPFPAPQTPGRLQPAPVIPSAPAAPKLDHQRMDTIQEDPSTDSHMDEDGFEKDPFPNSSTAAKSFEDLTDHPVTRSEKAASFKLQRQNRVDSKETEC
V-ATPase pH = regulators of yeast V-ATPase proton pumping, primary screen, pHLuorin cytosolic pH fluorescence; response, % at 10 µM; S. cerevisiae; actives 0.37% (n = 350,000); AID 504577, 2011; in the data active means response mostly above about 7.3%, no sharp cut-off; inactive means mostly below about 5.4%; further: actives read high
KLK7 zymogen act = proKLK7 zymogen activators, primary screen, biochemical, fluorescence intensity | Kallikrein-7 (Homo sapiens), P49862 | purified proKLK7, EDANS-DABCYL substrate fluorescence; 100% is mature enzyme control, 0% vehicle | activation, % at 7 µM | actives 0.9% (n = 370,000);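 active means activation above the mean of all tested compounds plus 3 SD, computed per campaign excluding outliers beyond control limits, cut at about 13% in these data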
ADAM10 inh = human ADAM10 inhibitors, primary screen, biochemical, QFRET, HTS. Disintegrin and metalloproteinase domain-containing protein 10 (Homo sapiens), O14672. recombinant ADAM10, EDANS/DABCYL FRET peptide cleavage, 3 h. inhibition, % at 7 µM. actives 0.62% (n = 370,000);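 active means inhibition above a per-campaign cutoff equal to the mean of compounds falling between control-based bounds plus 3 SD, cut at about 20% in these data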;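 further: 0% = DMSO wells while the 100% control is not disclosed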
V-ATPase pH SP = yeast V-ATPase proton pumping modulators, confirmation, S. cerevisiae, pH-sensitive GFP, second cherry-pick; shares compounds with V-ATPase pH; S. cerevisiae pHLuorin cytosolic pH, V-ATPase proton transport; response, % at 10 µM; AID 602197, 2012; actives 2% (n = 980); in the data active means response above about 24%;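 further: plate controls were vehicle wells for no effect and positive control wells for full effect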
Starred values were filed as active, the others as inactive; i = inactive; nt = no result shown.

SMILES	ADAM17 inh	V-ATPase pH	KLK7 zymogen act	ADAM10 inh	V-ATPase pH SP
COc1ccccc1NC(=O)c1ccccc1S(=O)(=O)c1ccccc1[N+](=O)[O-]	1.2	10.8*	-0.3	-5.0	6.2
C=CCNC(=O)c1nn2cccnc2c1Cl	-3.2	11.5*	-0.1	1.7	-1.2
CS(=O)(=O)N1CCCC(C(=O)Nc2ccccc2)C1 (stereo unspecified)	-3.9	12.4*	0.3	-15.7	-0.7
Cc1ccc(S(=O)(=O)CCC(=O)OCC(=O)N2CCN(c3ccccc3)CC2)cc1	-0.3	-0.3	0.5	-2.4	nt
Cc1ccc(NC(=O)Cc2ccccc2Cl)cc1S(=O)(=O)N(C)C	2.1	2.4	-1.0	2.7	nt
COc1ccc(Nc2nnc(C)c(=O)[nH]2)c(OC)c1	-0.8	11.5*	0.6	-0.7	-0.6
CCOC(=O)c1c(NC(=O)COC(=O)CCNS(=O)(=O)c2ccccc2)sc(C(=O)NC)c1C	-4.2	9.8*	0.5	-7.8	0.9
CCS(=O)(=O)Nc1ccc2c(c1)C(=O)N(C)[C@@H]1CC[C@H](CC(=O)N[C@@H]3CCN(Cc4ccccc4)C3)O[C@H]1CO2	-6.1	nt	0.2	-14.1	nt
Cc1cc(NC(=O)C(C)SCC(=O)Nc2ccccc2C(C)(C)C)no1 (stereo unspecified)	5.3	9.9*	-0.3	-21.2	-4.0
COC(=O)[C@]12C[C@H](CC(=O)N3CCC(c4ccccc4)CC3)C(=O)N(CCC3=CCCCC3)C1=C[C@H](C1CCCC1)O[C@@H]2C	-1.0	nt	-0.4	4.2	nt
Cc1cccn2c(=O)c3cc(C(=O)NCCCn4ccnc4)n(C)c3nc12	-339.2	-0.6	-15.5	i	nt
CCOC(=O)c1c(-c2ccc(C)o2)csc1NC(=O)CSc1nnc(C)s1	-2.2	9.2*	-0.2	2.3	-1.4
S=C(NCC1CCCCC1)Nc1ccc(Oc2ccccc2)cc1	4.2	0.4	0.2	4.0	nt
COC(=O)[C@]12C[C@H](CC(=O)N3CCCC3)C(=O)N(Cc3ccccc3)C1=C[C@H](C(C)C)O[C@@H]2C1CC1	2.2	nt	0.1	1.4	nt
C=CCCC(=O)N1CCC(C(=O)NCC2COc3ccccc3O2)CC1 (stereo unspecified)	1.6	nt	0.7	-2.8	nt
COc1ccc(/C=C2\CC3(OC(=O)c4ccccc4)CCCN2C3)cc1 (stereo unspecified)	7.2	nt	-0.5	11.1	nt
CCCCOc1ccc(C(=O)n2ccc3ccc(-c4ccc5ccn(Cc6ccccc6)c5c4)cc32)cc1	-7.1	nt	4.5	-18.4	nt
CC1=NN(c2nc(N)nc(/C(C#N)=C/c3ccc([N+](=O)[O-])o3)n2)C(C)(C)C1	1.5	47.6*	-0.2	0.5	0.0
O=C(COC(=O)c1cc(S(=O)(=O)N2CCCC2)ccc1O)Nc1ccc(SC(F)F)cc1	-6.1	2.4	-0.4	-32.9	nt
Cc1ccc(NC(=O)CS(=O)Cc2nc(-c3ccc(C)cc3)oc2C)cc1 (stereo unspecified)	-2.4	10.6*	0.8	-1.6	3.4
O=c1c(C=Nc2cccc(C(F)(F)F)c2)c[nH]n1-c1cccc(Cl)n1	2.6	-1.2	0.1	11.1	nt
CN(C)[C@H]1CCN(c2cccc3c2S(=O)(=O)N2CC[C@@H](C2)O3)C1	-2.6	nt	-0.9	-1.6	nt
Cc1cc(NC(=O)CCC(=O)N(CC(=O)NC2CCCC2)Cc2ccc3c(c2)OCO3)no1	-2.9	9.7*	-0.7	-6.8	-1.2
c1ccc(Cn2nnnc2CN2CCN(Cc3ccc4c(c3)OCO4)CC2)cc1	2.0	6.8*	0.1	5.0	1.3
O=C(Nc1ccc([N+](=O)[O-])cc1)c1ccccc1F	3.4	15.5*	-0.1	2.1	2.4
O=C(CCCN1Cc2ccccc2C1)c1ccc(F)cc1	-14.8	3.4	-0.4	-37.5	-7.8
Cc1cc(NC(=O)c2cc(-c3ccc(Br)cc3)on2)no1	-5.0	10.1*	-0.3	-3.0	2.7
O=c1c2ccccc2ncn1-c1ccc(Cl)cc1	-2.1	-4.1	0.4	-4.3	3.6
C=CC[C@@H](CC(=O)N(CCO)Cc1ccccc1)C(=O)N[C@@H](C)COC(=O)[C@@H](CC=C)CC(=O)OC(C)(C)C	0.9	13.6*	-0.2	3.8	4.7
CC(=O)N/C(=C\c1ccccc1)C(=O)N1CCOCC1	-3.9	10.4*	-0.4	-7.4	1.7
